From PubChem BioAssay AID651956 (Broad Institute, 2012)
Measured potencies and affinities stand elsewhere. Inconclusive results are not listed.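 Rule for the calls: active = in every test run, a fitted half-maximal concentration for signal decrease at or below twice the highest tested concentration; inconclusive = runs disagree, flat 30 to 70% decrease, or poor fit; inactive = the rest.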

Experiment: miR-122 activators in hepatoma reporter cells, dose response, cell-based, Huh7 psiCHECK-miR122, Renilla luciferase, cherry-picked (AID 651956);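 note: Renilla luciferase from a miR-122 sensor reporter so lower signal means miR-122 activation; 0% = median neutral control wells and -100% = median positive control wells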
Settings: 48 h; series mostly up to 35 µM; activity change, negative = signal decrease: at the top concentration

Activity change, negative = signal decrease, inactive:
CN1C(=O)c2cc(NC(=O)c3cccc(F)c3)ccc2OC[C@@H]2O[C@@H](CC(=O)NC3CCC3)CC[C@@H]21 53.3%, CCCNC(=O)N1C[C@@H]2[C@H](c3ccccc31)[C@@H](CO)N2Cc1cc(F)ccc1F -0.833%, C/C=C/c1ccc([C@@H]2[C@@H](CN(C)C(=O)CC)N(C(=O)NC(C)C)[C@H]2CO)cc1 -35.2%, CNC[C@H]1Oc2cc(C#CC3CCCC3)ccc2S(=O)(=O)N([C@H](C)CO)C[C@H]1C -91.6%, O=C(C1CCCCC1)N1C[C@@H]2[C@H](c3ccccc31)[C@H](CO)N2Cc1ccccc1Cl -10%
